Here are results for eleven molecules from article PMC5540273 (PLoS ONE, 2017).

Structures are written as SMILES.

Test systems include BLK; BMPR1A; BMPR1B; BMPR2; BMX; BRAF; BRSK1; BRSK2; BTK; BUB1; CAMK1B; CAMK1D; CAMK1G; CAMK1; CAMK2A; CAMK2B; CAMK2D; CAMK2G.
What all share (details): concentration: 1 μM, replicates: in singlicate; n = 1
For another assay, the system named is T1, BIKE.
T1 construct: gene BMP2K

The next assay deals with T2, BRK.
T2 construct: gene PTK6
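Further: KINOMEscan kinase panel screen.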

On to `Cc1ccc(NC(=O)Nc2ccccc2)cc1-c1ccc(C(=O)Nc2ccncc2)cc1` [GSK1398471], for which the “%Inh” value is 20% in the assay with BIKE; 33% in the assay with BLK; 0% in the assay on BMPR1A; 0% in the assay with BMPR1B; 0% with BMPR2; 18% in the assay on BMX. Also, the “%Inh” value in the assay with BRAF is reported as 32%; in the assay with BRK, 15%; in the assay on BRSK1, 9%; in the assay on BRSK2, 2%; in the assay on BTK, 0%; in the assay with BUB1, 0%. Also, the “%Inh” value in the assay on CAMK1B is listed as 13%; in the assay with CAMK1D, 20%; with CAMK1G, 0%; in the assay on CAMK1, 15%; in the assay with CAMK2A, 0%; in the assay on CAMK2B it was 0%. In addition, the entries for the “%Inh” value in the assay with CAMK2D and with CAMK2G were 0% and 9%, respectively.
As to `COc1nccc(-c2c(-c3ccc(F)cc3)ncn2CCCN2CCOCC2)n1` [SB-282852], the “%Inh” value with BIKE amounted to 0%; with BLK, 0%; in the assay with BMPR1A it was 0%; in the assay with BMPR1B, 0%; in the assay on BMPR2, 25%; with BMX, 0%. The “%Inh” value in the assay with BRAF is 20%; with BRK, 0%; in the assay with BRSK1, 0%; in the assay on BRSK2, 0%; with BTK it was 33%; with BUB1, 0%. The “%Inh” value in the assay on CAMK1B is recorded as 29%; with CAMK1D, 0%; in the assay with CAMK1G, 0%; in the assay with CAMK1, 0%; with CAMK2A, 0%; in the assay on CAMK2B, 0%. The “%Inh” value with CAMK2D and in the assay on CAMK2G was 0% each time.
For `Cl.Cl.Cl.N#Cc1ccc(CCNc2nccc(-c3cccc(CN4CCNCC4)c3)n2)cc1` [GSK2137462], the “%Inh” value in the assay on BIKE was determined as 25%; with BLK it was 0%; in the assay with BMPR1A, 0%; with BMPR1B, 0%; in the assay on BMPR2 it was 0%; with BMX, 12%. In addition, the “%Inh” value with BRAF was 0%; in the assay on BRK, 8%; with BRSK1, 0%; in the assay on BRSK2, 2%; with BTK, 0%; with BUB1, 0%. For the same molecule, the “%Inh” value came out at 0% in the assay on CAMK1B; 29% with CAMK1D; 24% with CAMK1G; 31% with CAMK1; 11% in the assay with CAMK2A; 3% in the assay on CAMK2B. Besides, the entries for the “%Inh” value in the assay with CAMK2D and with CAMK2G were 28% and 27%, respectively.
For the molecule `COc1cccc(NC(=O)Nc2ccc(C)c(-c3ccc(C(=O)Nc4ccncc4)cc3)c2)c1` [GSK1398474], the “%Inh” value in the assay with BIKE amounted to 26%; in the assay on BLK, 40%; in the assay on BMPR1A, 0%; in the assay on BMPR1B, 0%; in the assay with BMPR2, 0%; in the assay on BMX it was 18%. Also, the “%Inh” value with BRAF was 30%; in the assay on BRK it was 0%; in the assay with BRSK1 it was 12%; in the assay with BRSK2 it was 96.2%; with BTK, 0%; in the assay with BUB1 it was 0%. Further, the “%Inh” value in the assay on CAMK1B was 0%; with CAMK1D it was 25%; in the assay on CAMK1G, 0%; with CAMK1, 21%; in the assay on CAMK2A it was 0%; with CAMK2B it was 2%. Also, the entries for the “%Inh” value in the assay on CAMK2D and in the assay with CAMK2G were 11% and 22%, respectively.
As for `COc1cc2ncnc(Nc3cccc(Br)c3)c2cc1OC.Cl` [GI230329], the “%Inh” value in the assay with BIKE is recorded as 19%; with BLK, 79%; with BMPR1A, 0%; with BMPR1B, 0%; with BMPR2 it was 0%; with BMX, 10%. In addition, the “%Inh” value in the assay with BRAF is 0%; in the assay with BRK it was 10%; in the assay on BRSK1 it was 20%; with BRSK2 it was 14%; with BTK it was 30%; with BUB1 it was 96.5%. The “%Inh” value in the assay with CAMK1B came to 0%; in the assay on CAMK1D, 18%; with CAMK1G, 0%; with CAMK1, 23%; in the assay on CAMK2A, 0%; with CAMK2B, 0%. The figures for the “%Inh” value in the assay with CAMK2D and with CAMK2G were 0% and 32%, respectively.
On to `COc1ccc(-c2coc3ccc(-c4nnc(C)o4)cc23)cc1`, for which the “%Inh” value is listed as 0% with BIKE; 3% in the assay on BLK; 18% in the assay on BMPR1A; 0% with BMPR1B; 0% with BMPR2; 0% in the assay with BMX. Besides, the “%Inh” value turned out to be 0% in the assay with BRAF; 0% in the assay with BRK; 0% in the assay with BRSK1; 100% with BRSK2; 0% in the assay on BTK; 0% in the assay on BUB1. In addition, the “%Inh” value in the assay with CAMK1B is recorded as 0%; with CAMK1D it was 13%; in the assay on CAMK1G, 5%; in the assay with CAMK1 it was 0%; in the assay on CAMK2A it was 0%; with CAMK2B, 0%. Further, the figures for the “%Inh” value in the assay on CAMK2D and with CAMK2G were 5% and 0%, respectively.
`CC(=O)c1c(C)c2cnc(Nc3ccc(N4CCNCC4)cn3)nc2n(C2CCCC2)c1=O`: the “%Inh” value with BIKE came to 0%; in the assay on BLK it was 0%; with BMPR1A, 15%; in the assay with BMPR1B it was 0%; in the assay on BMPR2, 0%; with BMX, 0%. The “%Inh” value in the assay on BRAF, with BRK, with BRSK1, in the assay on BRSK2, in the assay on BTK and with BUB1 was 0% throughout. In addition, the “%Inh” value with CAMK1B is given as 0%; in the assay with CAMK1D, 2%; in the assay with CAMK1G, 0%; with CAMK1 it was 0%; in the assay on CAMK2A, 0%; with CAMK2B it was 0%. Further, the “%Inh” value in the assay with CAMK2D and in the assay with CAMK2G was 0% throughout.
Take `COc1ccc(Nc2nccc(N3CCC(NC(=O)C(C)c4ccc(Cl)cc4)C3)n2)cc1` (stereo not shown) [GSK1379735]: the “%Inh” value in the assay with BIKE was 25%; in the assay with BLK, 33%; with BMPR1A it was 19%; with BMPR1B it was 0%; in the assay on BMPR2 it was 4%; in the assay on BMX, 27%. Further, the “%Inh” value in the assay with BRAF was found to be 0%; in the assay with BRK, 0%; with BRSK1 it was 7%; in the assay with BRSK2, 0%; with BTK, 0%; in the assay with BUB1 it was 17%. Besides, the “%Inh” value in the assay with CAMK1B was 5%; in the assay with CAMK1D, 14%; with CAMK1G it was 0%; with CAMK1, 9%; in the assay with CAMK2A, 14%; in the assay with CAMK2B, 25%. In addition, the “%Inh” value amounted to 1% in the assay on CAMK2D and 15% in the assay with CAMK2G.
Consider `Fc1ccc(-c2nc3n(c2-c2ccncc2)CCS3)cc1` [GI98581], for which the “%Inh” value with BIKE is 32%; with BLK, 45%; with BMPR1A, 0%; with BMPR1B, 0%; in the assay on BMPR2, 0%; with BMX, 12%. For the same molecule, the “%Inh” value with BRAF was 0%; in the assay with BRK, 13%; with BRSK1, 0%; in the assay with BRSK2 it was 0%; with BTK, 0%; in the assay with BUB1 it was 53%. Further, the “%Inh” value in the assay on CAMK1B is 31%; with CAMK1D it was 1%; in the assay with CAMK1G it was 0%; in the assay on CAMK1, 0%; with CAMK2A, 0%; in the assay on CAMK2B, 0%. For the same molecule, the “%Inh” value in the assay with CAMK2D is recorded as 3%; with CAMK2G, 14%.
As to `Cc1cnc(N)c(/C=C/c2cncc(C(=O)NCCc3ccc(Cl)cc3Cl)c2)c1.Cl` [GSK190937], the “%Inh” value in the assay with BIKE worked out at 23%; with BLK it was 3%; with BMPR1A it was 0%; with BMPR1B it was 0%; in the assay on BMPR2, 0%; with BMX, 19%. Besides, the “%Inh” value in the assay with BRAF came to 1%; in the assay with BRK it was 7%; in the assay with BRSK1, 0%; with BRSK2 it was 0%; in the assay with BTK, 1%; in the assay on BUB1, 9%. Besides, the “%Inh” value with CAMK1B is on record as 0%; in the assay on CAMK1D, 10%; in the assay on CAMK1G, 7%; in the assay with CAMK1 it was 12%; with CAMK2A, 0%; in the assay on CAMK2B, 0%. In addition, the “%Inh” value in the assay on CAMK2D was 6%; in the assay with CAMK2G, 27%.
With `O=c1cc(N2CCOCC2)nc2n(Cc3ccccc3F)ccn12` [GSK2297428], the “%Inh” value with BIKE came to 0%; with BLK, 21%; in the assay with BMPR1A, 0%; with BMPR1B it was 0%; in the assay on BMPR2 it was 0%; in the assay on BMX it was 13%. The “%Inh” value in the assay with BRAF turned out to be 0%; with BRK it was 36%; in the assay on BRSK1, 0%; with BRSK2, 100%; in the assay on BTK, 0%; in the assay on BUB1 it was 0%. Moreover, the “%Inh” value is reported as 0% in the assay with CAMK1B; 16% in the assay on CAMK1D; 5% in the assay on CAMK1G; 15% with CAMK1; 0% with CAMK2A; 0% in the assay with CAMK2B. Moreover, the “%Inh” value is 7% in the assay on CAMK2D and 15% with CAMK2G.
